Five compounds from PubChem BioAssay can be followed below.

Assay [1] has as its system Wnt5a (protein binding on small-molecule microarray). Kind of assay: small molecules binding Wnt5a protein – biophysical, small-molecule microarray, 635/667 nm fluorescence, primary screen (AID 1142).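 Further: fluorescence read at 667 nm with signal to noise per printed feature.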 The conditions noted are these: 635 nm fluorescence, higher = more signal.
Assay [2] can be described thus: ATP-based viability of Huh7 replicon cells – cell-based, CellTiter-Glo luminescence, basal, 48 h, cytotoxicity control for HCV replication inhibitor project, primary screen (AID 1143).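 Further: Huh7 hepatoma cells carrying a hepatitis C replication reporter with no stimulus; test concentration not given here.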 Particulars: higher = more signal, called active from +8 up or from −8 down. For orientation: Replicon systems follow genome replication, usually without infectious particles.
Assay [3] in a line: Pseudomonas biofilm growth suppression – PAO1 strain, BacTiter-Glo luminescence, LB-PBS, primary screen (AID 1144). The conditions noted are these: P. aeruginosa PAO1 biofilm, 12 h, higher = more signal.
A short description of assay [4]: basal CRE-LacZ reporter activity in PC12 – cell-based, unstimulated, primary screen (AID 1145). The conditions noted are these: no forskolin, luminescence, 4.5 h, higher = more signal, called active from +8 up or from −8 down.
Assay [5] can be described thus: forskolin-driven CRE-LacZ activity in PC12 – cell-based, CRE-LacZ reporter, forskolin-stimulated, primary screen (AID 1146).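 Further: PC12 cells with 6xCRE LacZ reporter stimulated by forskolin 10 µM; beta-galactosidase reporter signal reflecting CREB driven transcription.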 The conditions noted are these: luminescence, 4.5 h, higher = more signal, called active from +8 up or from −8 down.
In assay [6] the target is Streptavidin (Streptomyces avidinii) (UniProt P22629). In words: compounds binding control protein streptavidin – biophysical, small-molecule microarray, 635/667 nm fluorescence, artefact control for SMM compound annotation, primary screen (AID 1147).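 Further: signal reflects streptavidin binding to arrayed compounds as a control protein.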 The conditions noted are these: higher = more signal.
Streptavidin (Streptomyces avidinii), sequence (P22629 whole entry, looked up): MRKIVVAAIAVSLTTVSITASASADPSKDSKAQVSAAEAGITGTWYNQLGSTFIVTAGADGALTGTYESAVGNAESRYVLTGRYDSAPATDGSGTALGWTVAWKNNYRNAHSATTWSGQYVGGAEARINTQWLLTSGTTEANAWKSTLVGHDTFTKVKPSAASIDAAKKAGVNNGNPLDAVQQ
Assay [7] can be described thus: probe aInhba binding on compound microarray – biochemical, small-molecule microarray, 635/667 nm fluorescence, primary screen (AID 1148).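 Further: score merges 667nm spot fluorescence with signal-to-noise for antibody binding to printed compounds.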 The conditions noted are these: higher = more signal.
Assay [8] addresses Torsin-1A (Homo sapiens) (UniProt O14656). Kind of assay: TOR1A wild-type binding on microarray – cell lysate, small-molecule microarray, lysate, 635/667 nm, primary screen (AID 1149). Particulars: COS7 hTOR1A-WT lysate, 635 nm fluorescence, higher = more signal.
For assay [9] the target is unchanged. In words: torsin A mutant lysate binding on microarrays – cell lysate, small-molecule microarray, COS7 lysate, 635/667 nm fluorescence, primary screen (AID 1150).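 Further: score pools 667 nm emission and signal to noise measuring lysate protein binding.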 The conditions noted are these: COS7 hTOR1A mutant lysate, 635 nm fluorescence, higher = more signal.
Assay [10] relates to Sonic hedgehog protein (Shh). Kind of assay: Sonic hedgehog microarray binding compounds – biochemical, small-molecule microarray, 635/667 nm fluorescence, primary screen (AID 1151).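 Further: Shh protein binding to compounds spotted on small-molecule microarray slides; score combines spot fluorescence intensity with signal-to-noise across triplicate slides.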 Particulars: 635 nm fluorescence, higher = more signal.
Assay [11] in a line: optical density shifts of acrAB sulA E. coli – strain DRC41, OD650, 48 h, E. coli filamentation inducer project, primary screen (AID 1152).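 Further: E. coli MC1000 strain DRC41 lacking acrAB efflux pump and sulA.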 Particulars: higher = more signal, called active from +8 up or from −8 down.
Assay [12] can be described thus: probe aLefty1 binding on compound microarray – biochemical, small-molecule microarray, 635/667 nm fluorescence, primary screen (AID 1153).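 Further: score merges spot fluorescence with signal-to-noise ratio from the scanned slide images.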 The conditions noted are these: higher = more signal.
Assay [13] can be described thus: plasmodial surface anion channel blockers, osmotic lysis – cell-based, P. falciparum Indochina, OD700, 1 h, primary screen (AID 1154). The conditions noted are these: P. falciparum Indochina infected RBC osmotic lysis, higher = more signal, called active from +8 up or from −8 down.
Assay [14] is described as follows: plasmodial surface anion channel blockers, osmotic lysis – cell-based, P. falciparum Indochina, OD700, 2 h, primary screen (AID 1155).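 Further: lysis reports solute entry through the parasite surface anion channel PSAC.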 The conditions noted are these: P. falciparum Indochina infected erythrocytes, higher = more signal, called active from +8 up or from −8 down.
A short description of assay [15]: changes in parasitized red cell lysis, either direction – P. falciparum Indochina, OD700, 3 h, PSAC antagonist project, primary screen (AID 1156). The conditions noted are these: P. falciparum-infected erythrocytes, osmotic lysis, higher = more signal, called active from +8 up or from −8 down.
The nature of assay [16]: plasmodial surface anion channel blockers, osmotic lysis – cell-based, P. falciparum Indochina, OD700, 18 h, primary screen (AID 1157). Particulars: P. falciparum Indochina infected erythrocytes, osmotic lysis OD700, 18 h; higher = more signal, called active from +8 up or from −8 down.
The nature of assay [17]: S6 kinase pathway phospho-S6 level changes – cell-based, A549, cytoblot, luminescence, serum-stimulated, primary screen (AID 1158).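 Further: serum-stimulated A549 lung adenocarcinoma cells; signal is phosphorylated S6 detected by cytoblot immunostaining with HRP secondary.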 The conditions noted are these: 5 h, higher = more signal.
The target in assay [18] is NADPH oxidase 2 (Homo sapiens) (UniProt P04839). Kind of assay: compounds shifting NOX2 Amplex Red fluorescence – cell-based, HEK293-NOX2, PMA-stimulated, NOX inhibitor project, primary screen (AID 1159). Further: test concentration not given here. The conditions noted are these: 45 min, higher = more signal, called active from +8 up or from −8 down.
NADPH oxidase 2 (Homo sapiens), sequence (P04839 whole entry, looked up): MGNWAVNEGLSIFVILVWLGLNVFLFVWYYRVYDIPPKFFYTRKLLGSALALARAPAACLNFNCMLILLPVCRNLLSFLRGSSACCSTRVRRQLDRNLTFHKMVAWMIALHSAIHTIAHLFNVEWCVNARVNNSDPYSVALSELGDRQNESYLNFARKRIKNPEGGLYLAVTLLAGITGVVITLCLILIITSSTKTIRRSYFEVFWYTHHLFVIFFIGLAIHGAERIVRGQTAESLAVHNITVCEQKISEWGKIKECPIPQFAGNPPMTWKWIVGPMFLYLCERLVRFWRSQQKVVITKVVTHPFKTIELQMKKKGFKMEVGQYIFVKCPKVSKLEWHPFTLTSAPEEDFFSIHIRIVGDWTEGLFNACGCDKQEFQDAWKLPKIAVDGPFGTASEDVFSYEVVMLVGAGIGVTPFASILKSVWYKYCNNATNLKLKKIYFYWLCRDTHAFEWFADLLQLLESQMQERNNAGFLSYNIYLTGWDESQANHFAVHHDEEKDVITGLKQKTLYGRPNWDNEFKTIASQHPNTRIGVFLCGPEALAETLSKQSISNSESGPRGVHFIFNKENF
In assay [19] the target is NADPH oxidase 4 (Homo sapiens) (UniProt Q9NPH5). In words: compounds shifting NOX4 Amplex Red fluorescence – cell-based, HEK293-NOX4, tetracycline-induced, NOX inhibitor project, primary screen (AID 1160). Particulars: HEK293-NOX4, Amplex Red H2O2 fluorescence, 45 min; higher = more signal, called active from +8 up or from −8 down.
NADPH oxidase 4 (Homo sapiens), sequence (Q9NPH5 whole entry, looked up): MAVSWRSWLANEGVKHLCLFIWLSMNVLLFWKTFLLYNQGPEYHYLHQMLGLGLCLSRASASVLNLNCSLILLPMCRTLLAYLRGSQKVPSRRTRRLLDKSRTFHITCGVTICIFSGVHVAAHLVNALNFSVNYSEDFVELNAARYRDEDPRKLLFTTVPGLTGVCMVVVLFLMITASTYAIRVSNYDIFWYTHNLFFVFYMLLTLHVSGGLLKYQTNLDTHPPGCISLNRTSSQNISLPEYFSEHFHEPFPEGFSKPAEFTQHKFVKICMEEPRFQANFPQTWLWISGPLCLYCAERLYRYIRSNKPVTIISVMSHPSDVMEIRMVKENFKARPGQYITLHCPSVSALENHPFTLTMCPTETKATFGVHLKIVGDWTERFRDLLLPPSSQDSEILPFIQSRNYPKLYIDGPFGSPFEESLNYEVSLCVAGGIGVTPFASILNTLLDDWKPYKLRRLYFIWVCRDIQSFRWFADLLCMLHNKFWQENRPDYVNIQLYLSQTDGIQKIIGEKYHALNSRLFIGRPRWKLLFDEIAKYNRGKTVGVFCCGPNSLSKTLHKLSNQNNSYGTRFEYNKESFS
For assay [20], the target named is NADPH oxidase 5 (Homo sapiens) (UniProt Q96PH1). Kind of assay: compounds shifting NOX5 Amplex Red fluorescence – cell-based, HEK293-NOX5, NOX inhibitor project, primary screen (AID 1161). Particulars: HEK293-NOX5, ionomycin, 45 min, higher = more signal.
NADPH oxidase 5 (Homo sapiens), sequence (Q96PH1 whole entry, looked up): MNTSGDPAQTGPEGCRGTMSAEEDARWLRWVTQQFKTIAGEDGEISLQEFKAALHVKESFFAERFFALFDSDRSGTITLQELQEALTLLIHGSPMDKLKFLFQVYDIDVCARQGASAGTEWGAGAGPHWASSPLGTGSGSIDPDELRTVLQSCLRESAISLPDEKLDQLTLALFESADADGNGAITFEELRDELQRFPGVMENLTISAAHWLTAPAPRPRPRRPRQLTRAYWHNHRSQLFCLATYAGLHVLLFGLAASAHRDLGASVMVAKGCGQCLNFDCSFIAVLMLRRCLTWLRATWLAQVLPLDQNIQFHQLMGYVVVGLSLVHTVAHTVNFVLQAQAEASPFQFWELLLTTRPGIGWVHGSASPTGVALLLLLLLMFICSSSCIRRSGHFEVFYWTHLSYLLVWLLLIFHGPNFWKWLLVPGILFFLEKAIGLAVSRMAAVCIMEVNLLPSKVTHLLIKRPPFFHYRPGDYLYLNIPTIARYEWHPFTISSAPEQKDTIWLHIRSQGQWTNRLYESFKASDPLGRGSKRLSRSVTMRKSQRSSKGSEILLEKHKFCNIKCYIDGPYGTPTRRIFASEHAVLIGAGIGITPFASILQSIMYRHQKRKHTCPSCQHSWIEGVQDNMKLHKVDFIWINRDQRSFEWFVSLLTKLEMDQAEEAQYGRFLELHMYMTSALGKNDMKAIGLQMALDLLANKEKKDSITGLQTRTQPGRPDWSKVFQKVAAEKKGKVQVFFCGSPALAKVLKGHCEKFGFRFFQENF

Calls of active or inactive are those of the source. Unless noted, how the calls were made is not given here.

Torsin-1A (Homo sapiens), sequence (O14656 whole entry, looked up): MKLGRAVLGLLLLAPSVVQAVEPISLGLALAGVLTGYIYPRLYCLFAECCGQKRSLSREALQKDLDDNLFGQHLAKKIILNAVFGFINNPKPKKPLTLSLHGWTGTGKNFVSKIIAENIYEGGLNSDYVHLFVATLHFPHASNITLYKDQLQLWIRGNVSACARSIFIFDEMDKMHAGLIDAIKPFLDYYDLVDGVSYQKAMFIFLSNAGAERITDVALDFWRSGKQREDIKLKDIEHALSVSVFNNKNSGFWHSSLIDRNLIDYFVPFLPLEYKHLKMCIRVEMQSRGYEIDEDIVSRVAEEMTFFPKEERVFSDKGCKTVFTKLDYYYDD

In the case of `COCCOC(=O)N1C(=O)[C@@]2(c3cc(C#CCC(C(=O)OC)C(=O)OC)ccc31)[C@H](C(N)=O)[C@H]1C(=O)O[C@H](c3ccccc3)[C@H](c3ccccc3)N1[C@@H]2c1ccccc1OCCO`, the composite z-score was -0.0211 in [1]; 1.09 in assay [6]; -0.0259 in assay [7]; 0.0139 in [8]; 0.212 in [9]; 1.9 in assay [10]. The same compound displayed a composite z-score in assay [12] of -0.189. Also, the z-score was -6.46 (inactive) in assay [2]; -2.59 (inactive) in assay [3]; -1.84 (inactive) in assay [4]; -2.42 (inactive) in assay [5]; 1.08 (inactive) in [11]; 8.08 (active) in assay [13]. For the same compound, the z-score was 2.37 (inactive) in [14]; 2.67 (inactive) in assay [15]; 1.05 (inactive) in [16]; 4.47 in [17]; 1.02 (inactive) in assay [18]; 0.826 (inactive) in assay [19]. Besides, the z-score in assay [20] was -1.13.
Consider `C#CCN(C(=O)OC(C)(C)C)[C@H](CO)c1ccccc1`, for which the composite z-score in assay [1] was -0.1; in assay [6], -0.314; in [7], -0.128; in assay [8] it was 0.435; in [9], 0.411; in assay [10], 0.0466. In assay [12], this compound registered a composite z-score of -0.0536. In addition, the z-score was -1.66 (inactive) in assay [2]; -0.141 (inactive) in assay [3]; 0.0329 (inactive) in assay [4]; -0.653 (inactive) in assay [5]; -1.15 (inactive) in [11]; 1.57 (inactive) in assay [13]. For the same compound, the z-score in [14] is -0.0352 (inactive); in [15], -0.195 (inactive); in [16] it was 0.133 (inactive); in [17], 0.137; in assay [18], 0.441 (inactive); in [19] it was 0.469 (inactive). In assay [20], the z-score came to 0.745.
`CC1C2C(CCCO)=CC(C3C(=O)N(C(N)=O)C(=O)C23)N1Cc1cccc(OC(F)(F)F)c1` (stereo not given): the composite z-score was -0.0205 in assay [1]; 0.664 in [6]; -0.0531 in [7]; 0.438 in [8]; 0.6 in assay [9]; 0.396 in [10]. Moreover, in assay [12], the composite z-score was found to be 0.0982. The z-score in assay [2] was 0.897 (inactive); in assay [3], 0.206 (inactive); in assay [4], -0.233 (inactive); in assay [5], 0.693 (inactive); in assay [11] it was -0.114 (inactive); in assay [13], 0.376 (inactive). Further, the z-score in assay [14] was 0.0112 (inactive); in [15], -0.308 (inactive); in assay [16], 0.0624 (inactive); in assay [17], -0.207; in assay [18] it was 0.217 (inactive); in [19], 0.509 (inactive). Besides, in [20], the z-score worked out at 0.107.
Regarding `CC[C@@H](O[Si](C#C[Si](C(C)C)(C(C)C)C(C)C)(C(C)C)C(C)C)c1cn(Cc2cccc(Cl)c2)nn1`, the composite z-score in assay [1] was 0.159; in [6], 0.424; in [7], -0.124; in assay [8], 0.188; in [9] it was 0.227; in assay [10], 0.546. In assay [12], the composite z-score was found to be 0.106. The z-score in assay [2] is 0.139 (inactive); in assay [3] it was -0.14 (inactive); in assay [4], -0.272 (inactive); in assay [5] it was -0.168 (inactive); in assay [11] it was 1.2 (inactive); in assay [13], -0.0842 (inactive). For the same compound, the z-score in assay [14] is 0.523 (inactive); in assay [15] it was -0.559 (inactive); in [16] it was 0.0622 (inactive); in [17] it was -0.559; in assay [18], -0.16 (inactive); in assay [19], -0.839 (inactive). For the same compound, the z-score in assay [20] is -1.62.
In the case of `C=C(COC)C(=O)CC[C@@H](OC(=O)c1ccccc1-c1ccccc1C(=O)O)c1ccccc1OCCO`, the composite z-score was 0.502 in assay [1]; -0.695 in assay [6]; -0.0762 in [7]; 1.49 in assay [8]; 0.0126 in assay [9]; 1.45 in assay [10]. Moreover, the composite z-score in [12] was -0.103. The z-score in [2] is -0.714 (inactive); in [3], -0.693 (inactive); in [4], 2.73 (inactive); in assay [5] it was 15.8 (active); in [11], -0.564 (inactive); in [13], 5.01 (inactive). For the same compound, the z-score in assay [14] was 0.281 (inactive); in [15], 1.03 (inactive); in [16], -0.209 (inactive); in [17] it was -0.813; in assay [18] it was 0.26 (inactive); in [19], -0.182 (inactive). Further, the z-score in assay [20] is -0.933.
